Source: PubChem BioAssay AID1645879 (National Center for Advancing Translational Sciences (NCATS), 2021)
Results filed as inconclusive are left out. Activity calls are given as the source filed them. Calls come from the whole dose curve; as a rule, active = well fitted inhibition curve with a large enough effect; inconclusive = small, poorly fitted or top-dose-only effect; inactive = no such curve, though single readings can be large or run the other way.

Experiment: Counterscreen qHTS assay for inhibitors of N-terminal methyltransferase 1 (NTMT1): SPKRIA Counterscreen Assay
Conditions: biochemical qHTS; series mostly up to 99.2 µM; activity change, negative = inhibition: at the top concentration
Outline: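 Luminescent SAH detection after 30 min room-temperature reaction with 1 uM SPKRIA, following 15 min compound preincubation. Percent inhibition, normalized to control, fitted by 4-parameter Hill equation.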

Q: With `COc1cc(C)c(/C=C/C(C)=C/C=C/C(C)=C/C(=O)O)c(C)c1C` as the compound, how does the “activity change, negative = inhibition” value read?
A: Its value is -10.6% (inactive).

Q: With `Cc1cc2c(s1)c1cnn(Cc3ccc(C)c(F)c3)c(=O)c1n2C` as the compound, how does the “activity change, negative = inhibition” value read?
A: The value was -3.26% (inactive).

Q: With `O=C(Nc1ccc2c(c1)CCC2)Nc1nnc(-c2ccncc2)s1` as the compound, how does the “activity change, negative = inhibition” value read?
A: Its value is -10.6% (inactive).

Q: For `Cc1ccnc(NC(=S)N2CCNCC2)c1`, which “activity change, negative = inhibition” value is on record?
A: The value was 3.62% (inactive).

Q: With `C1CCC(C(CC2CCCCN2)C2CCCCC2)CC1` (centres undefined) as the compound, how does the “activity change, negative = inhibition” value read?
A: The value was 2.45% (inactive).

Q: With `Cc1c(Cl)ccc2sc(N3CCN(C(=O)C4CC4)CC3)nc12` as the compound, how does the “activity change, negative = inhibition” value read?
A: Its value is 0.752% (inactive).

Q: With `COc1ccccc1C(=O)Nc1onc2c1CCCC2` as the compound, how does the “activity change, negative = inhibition” value read?
A: Its value is -7.37% (inactive).

Q: Which “activity change, negative = inhibition” value does the source give for `Cc1cc2c(s1)c1cnn(Cc3cccc(F)c3)c(=O)c1n2C` here?
A: The value was -5.6% (inactive).

Q: For `CC[C@H](c1ccc(O)cc1)[C@@H](CC)c1ccc(O)cc1`, which “activity change, negative = inhibition” value is on record?
A: The value was -8.78% (inactive).

Q: Which Potency does the source give for `Cc1cccc(C(=O)Nc2sc3c(c2C(=O)O)CCCC3)c1` here?
A: Its Potency is 50.1 µM (active).

Q: For `CC(C)(C)c1ccc(-c2csc(N3CCC(C(N)=O)CC3)n2)cc1`, which “activity change, negative = inhibition” value is on record?
A: The value was -12.4% (inactive).

Q: Which “activity change, negative = inhibition” value does the source give for `Cc1c(Cl)cccc1Nc1nn2c(=O)c3ccccc3nc2s1` here?
A: The value was -8.92% (inactive).

Q: Which Potency does the source give for `Cc1nc(C)c(-c2ccc3ncnc(NCc4ncc[nH]4)c3c2)s1` here?
A: The Potency was 44.7 µM (active).

Q: Which Potency does the source give for `Cc1cccc(-n2cnc3cc(C(=O)NC4CCCC4)ccc32)c1` here?
A: The Potency was 44.7 µM (active).

Q: With `CC(C)=CCC/C(C)=C/CC/C(C)=C/CSc1ccccc1C(=O)O` as the compound, how does the “activity change, negative = inhibition” value read?
A: The value was -2.24% (inactive).

Q: For `Cc1ccc(-n2ncc3c(NCCCN(C)C)ncnc32)cc1Cl`, which Potency is on record?
A: The Potency was 44.7 µM (active).

Q: With `Cc1cc(C)n2c(Nc3c(C)cccc3C)c(-c3ccsc3)nc2n1` as the compound, how does the “activity change, negative = inhibition” value read?
A: The value was -2.07% (inactive).

Q: For `O=C(O)c1ccc(-c2noc(-c3cccc(Cl)c3)n2)cc1`, which “activity change, negative = inhibition” value is on record?
A: Its value is -31.6% (inactive).

Q: For `OCc1cccc(-c2noc(-c3ccccc3F)n2)c1`, which “activity change, negative = inhibition” value is on record?
A: Its value is -24.6% (inactive).
